# IL1B secr inh: inhibitors of inflammasome signaling (IL-1 beta secretion) | activity change, % at 57.5 µM | 360,000 tested, 4.7% active | THP-1 LPS/ATP IL-1B secretion, AlphaLISA, 16 h; stronger effect = lower value; in the data active = activity change below about -50%; inconclusive = mostly about -30% to -49%
#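 THP-1 cells pretreated 1 hr with compounds (up to 57.5 uM final), then stimulated with LPS (250 ng/mL final) plus ATP (1.25 mM final); secreted IL-1B measured by AlphaLISA after 16 hr, decreased signal indicating inhibition.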
# HT1080 IDH1KD tx: toxicity to HT-1080 IDH1 knockdown cells (counter line) | HT-1080 IDH1 knockdown viability, ATP luminescence, 48 h | Potency, µM (doses to about 46.1 µM), for the others: at the top dose activity, negative = toxicity, usual class: cytotoxic | 360,000 tested, 2% active | AID 686971;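 note: potency is the fitted concentration of half-maximal effect; 0% = DMSO wells and -100% = cell-free medium wells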
#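 % activity derives from luminescence (CellTiter-Glo), normalised to DMSO and no-cell wells. HT-1080-IDH1KD cells, 750/well, had 48 h compound exposure at 37 °C.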
# ELG1 repair inh: blocks ELG1-dependent DNA repair in HEK293T cells | Potency, µM (titrated, usually from 46.1 µM), without a hit: at the highest dose activity change, negative = inhibition, actives largely listed as inhibitors | HEK293T ELG1-luciferase reporter, luminescence, 16 h; DNA damage induced by 5-fluorouridine | 330,000 tested, 2.3% active | AID 504467; note: potency is the fitted concentration of half-maximal effect; nearly all actives have a fitted effect of over 55% in size
#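 5-Fluorouridine DNA damage + compound/DMSO, 2,000 cells/well, 16 h, 37 °C/5% CO2. ONE-Glo, 30 min RT, luminescence. Readout = decrease in reporter signal.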
# DT40 TDP1 no CPT: qHTS for Inhibitors of human tyrosyl-DNA phosphodiesterase 1 (TDP1): qHTS in cells in absence of CPT; DT40 Tdp1-/- hTDP1 cells, no CPT, ATP luminescence, 48 h; Potency, µM (series often up to 46.2 µM), inactives show at the highest dose activity change, negative = growth inhibition, most hits filed as inhibitors; 420,000 tested, 15% active; AID 686978, 2013; note: potency is the fitted concentration of half-maximal effect; nearly all actives have a fitted effect of over 55% in size
#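 Growth of hTDP1-complemented DT40 Tdp1-knockout cells is measured by ATP luminescence after at least 48 hr compound exposure at 37 °C, with DMSO substituting for the 20 nM CPT used in the parallel screen.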
# TDP1 cell CPT: DT40-hTDP1 cell growth loss with CPT; Potency, µM (titrated, usually from 46.2 µM), inactives show at the highest dose activity change, negative = growth inhibition, actives largely listed as inhibitors; 420,000 tested, 12% active; AID 686979; chicken DT40 Tdp1-/-;hTDP1 cells + 20 nM CPT, ATP luminescence, 48 h; note: potency is the fitted concentration of half-maximal effect; nearly all actives have a fitted effect of over 55% in size
#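 Chicken DT40 Tdp1-/- cells complemented with human TDP1, 400 cells/well, exposed to compounds plus 20 nM camptothecin for at least 48 h at 37 C; viability read as ATP content by CellTiter-Glo luminescence.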
# HT1080-NT tox: kills 2HG-producing HT-1080-NT fibrosarcoma cells. HT-1080-NT fibrosarcoma viability, CellTiter-Glo ATP luminescence, 48 h. Potency, µM (top dose mostly 46.1 µM), inactives show top-dose activity, negative = less viability, usual class: cytotoxic. 360,000 tested, 1.6% active;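 note: NT is the 2HG producing partner of a matched IDH1 knockdown line; potency is the fitted concentration of half-maximal effect; 0% = DMSO-treated cells and -100% = media-only wells without cells; nearly all actives have a fitted effect of over 55% in size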
#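 Compounds were tested in concentration-response format on HT-1080-NT cells for 48 hours at 37 degrees C. Cell viability came from CellTiter-Glo luminescence; curves were classified by r2, response magnitude and activity.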
# * = called active by the depositor; ? = inconclusive; . = no result given. A selection: hits, their analogues and other compounds. The true share with any hit is near 19%. Unless noted, calls come from the whole dose curve; as a rule, active = well fitted curve in the direction sought with a large enough effect; inconclusive = small, poorly fitted or top-dose-only effect, or another doubt; inactive = no such curve, though single readings can be large; an effect the other way counts as inactive or inconclusive. Unless noted, % is set by controls: 0 for no effect and ±100 for the full control effect.
SMILES,IL1B secr inh,HT1080 IDH1KD tx,ELG1 repair inh,DT40 TDP1 no CPT,TDP1 cell CPT,HT1080-NT tox
CCc1cc(C(=O)Nc2ccc(S(=O)(=O)NC3=NCCCCC3)cc2)sc1C,?,0%,-20%,?,?,-6%
CC1=C(C(=O)Nc2cccc(C)c2C)C(c2cccs2)NC(=S)N1 (centres undefined),5,-3%,?,?,?,-1%
Cn1ncc2c(Nc3ccc(Cl)cc3)ncnc21,12,4%,?,?,?,14%
O=C1Nc2ccc3c(c2C1=Cc1cc2c(cc1Br)OCO2)OCO3,-13,2%,.,4.6µM*,3.3µM*,?
C=CC[C@@H](CC(=O)OC(C)(C)C)C(=O)OC[C@H]1CCCN1C(=O)[C@@H](CC=C)CC(=O)N(CCO)Cc1ccccc1,-62*,-16%,-15%,?,?,-17%
CCC(CC)C(=O)N(C)c1c(C)nc2c(OCCOc3ccc(F)cc3)cccn12,-15,?,.,18µM*,21µM*,-28%
COC(=O)c1ccccc1NC(=O)c1cc(C)nc2c1c(C)nn2-c1ccc(C)cc1,.,.,.,-5%,0%,.
Cc1nc(Cc2nnc(SCC(=O)Nc3c(C)cccc3C)o2)cs1,3,-4%,12%,-23%,-4%,2%
Fc1ccc(Nc2c3c(nc4ccccc24)CCC3)cc1,-96*,?,?,10µM*,5.2µM*,16µM*
CCN1CCCC1Cn1cnc2c([nH]c3ccc(C)cc32)c1=O (centres undefined),-58*,5%,-3%,-17%,-23%,2%
COc1ncc2nc(-c3cn(C)c4ccccc34)c(=O)n(CCc3ccccc3)c2n1,.,.,.,7%,10%,.
COc1ccc(CCN2C(=O)CS/C2=N\NC(=O)c2ccc(C(C)(C)C)cc2)cc1OC,18,-4%,?,15µM*,?,0%
CCOc1ccc(S(=O)(=O)NCc2ccccn2)cc1NC(=O)c1ccccc1F,60,?,-1%,0.65µM*,0.65µM*,0.92µM*
Cc1ccccc1NS(=O)(=O)c1ccc(Br)s1,.,.,.,-3%,-10%,.
CC(=O)c1cccc(NC(=O)Nc2cnn(Cc3ccc(Cl)cc3Cl)c2)c1,?,14µM*,26µM*,?,?,?
CC(C)CCNC(=O)C1(C)CCN1Cc1ccc2ccccc2c1 (centres undefined),-2,?,.,23µM*,?,?
COc1ccc(NC(=O)CCc2nnc3ccc(N4CCC(C)CC4)nn23)cc1,-4,14%,-7%,?,?,9%
C[C@@H]1CC=C[C@H]2[C@H]1C(=O)N(Cc1ccccc1)[C@H]2c1ccc2ccccc2c1,15,?,0%,?,?,-25%
CCC(C)(C)NC(=O)C(c1ccccc1F)N(Cc1ccco1)C(=O)Cn1nnc2ccccc21 (centres undefined),-4,0%,-18%,?,-24%,-1%
COCCC(=O)N1CCC(Oc2ccc(C(=O)NCCSC)cc2)CC1,8,19%,-7%,5%,-10%,13%
CCC(=O)N(Cc1ccc(C)cc1)Cc1cc2cc3c(cc2[nH]c1=O)OCO3,0,-15%,-15%,-27%,-27%,5%
Cn1c(/C=C/c2ccccc2)nc2ccccc2c1=O,-2,?,?,?,-76%,?
CCOC(=O)C1CCCN(c2ncnc3c2oc2ccccc23)C1 (centres undefined),53,-11%,-1%,13µM*,?,-14%
Cc1ccc(S(=O)(=O)N(CC(=O)Nc2cccnc2)c2cc(Cl)ccc2C)cc1,.,.,.,18µM*,16µM*,.
CCc1nc2ccc(C(=O)NC(C)(C)C)cn2c1N(CC)Cc1cccc(Br)c1,-58*,?,.,16µM*,18µM*,?
SMILES,IL1B secr inh,HT1080 IDH1KD tx,ELG1 repair inh,DT40 TDP1 no CPT,TDP1 cell CPT,HT1080-NT tox
CC(=O)Nc1ccc(C(=O)NCC2(N3CCCCC3)CCCCC2)cc1,11,1%,0%,-21%,?,-4%
CCN(CC)S(=O)(=O)c1ccc(S(=O)(=O)Nc2c(C)nn(C)c2C)cc1,-11,?,-15%,4.6µM*,6.5µM*,16µM*
Cc1cccc(NC(=O)C2CCC(CNS(=O)(=O)c3csc(C(N)=O)c3)CC2)c1C (centres undefined),.,.,.,17%,-15%,.
Cc1nc(N2CCCCCC2)c2ccccc2n1,66,-8%,?,21µM*,?,-7%
COc1ccc(C)cc1NS(=O)(=O)c1cnc(N)nc1,.,.,.,-4%,2%,.
CCn1c(SCC(=O)N2CCCc3ccccc32)nnc1-c1cccs1,-5,-14%,-12%,4%,-2%,22%
CN(C)/C=C1\C=Cc2ccccc21,.,.,.,13µM*,?,.
C=CC[C@@H](Cc1ccc(F)cc1)C(=O)OC[C@@H]1CCCN1C(=O)[C@@H](CC=C)CC(=O)NCCO,8,7%,4%,-16%,-1%,0%
Cc1csc(NCC(=O)c2c(C)[nH]c3ccccc23)n1,.,.,.,12%,7%,.
O=C(OCCN1C(=O)c2cccc3c(N4CCOCC4)ccc(c23)C1=O)c1ccc(Cl)cc1Cl,9,2.3µM*,?,4.1µM*,3.7µM*,1.8µM*
CC(=O)c1cccc(CN2CCC(C(=O)Nc3ccc(-c4cccc(C)c4)cc3)CC2)c1,-62*,21µM*,5%,6.5µM*,10µM*,?
COc1c(N2CCN(C(=S)Nc3ccc(F)cc3)C(C)C2)c(F)cc2c(=O)c(C(=O)O)cn(C3CC3)c12 (centres undefined),-27,-7%,-8%,-23%,-3%,-4%
COc1ccc(COC(=O)CCc2c[nH]c3ccccc23)cc1F,-6,16%,.,10%,-1%,9%
Cn1cc(S(=O)(=O)N2CCCCCC2)cc1C(=O)N1CCN(c2cccc(C(F)(F)F)c2)CC1,.,.,.,23µM*,16µM*,.
C/C(=N\NC(=O)c1ccc(OC2CCCC2)cc1)c1ccc(O)cc1,-14,-11%,6%,?,?,-28%

# Screens (PubChem)
